The whole screen tested about 5,500 compounds, of which about 2,000 (36%) were called active. Roughly 18% stayed inconclusive and do not appear here. Cut-off read from the data, not from the text of the source: active = normalized growth mostly below about 0.91 (no sharp cut-off); inconclusive = no clear call, values can overlap the other calls; inactive = mostly above about 0.92. The list shows a part of the results.
Assay: chemical genetic growth profiling, strain panel (AID 1159580);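 note: tested at 20 µM; growth read once vehicle control cultures reached saturation at 30 °C; 1 = growth at the plate median or of vehicle wells; lower values mean less growth of the strain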
Conditions: growth OD

Measured: normalized growth

COc1ccc(C[C@H](N)C(=O)N[C@@H]2[C@@H](CO)OC(n3cnc4c(N(C)C)ncnc43)[C@@H]2O)cc1 (some centres not stated)
inactive: S. cerevisiae deletion strains, locus YJR075W, strain HOC1, stronger effect = lower value 0.997 | S. cerevisiae deletion strains, locus YKL009W, strain mrt4, stronger effect = lower value 1.03 | S. cerevisiae deletion strains, locus YKL068W, stronger effect = lower value 1.02 | S. cerevisiae deletion strains, locus YKL085W, strain MDH1 (second series), stronger effect = lower value 1.01 | S. cerevisiae deletion strains, locus YKL085W, strain MDH1, stronger effect = lower value 1.01 | S. cerevisiae deletion strains, locus YKL160W, strain elf1, stronger effect = lower value 0.993 | S. cerevisiae deletion strains, locus YKL190W, strain CNB1, stronger effect = lower value 1 | S. cerevisiae deletion strains, locus YKR001C, strain vps1, stronger effect = lower value 1.02 | S. cerevisiae deletion strains, locus YKR026C, strain gcn3, stronger effect = lower value 1 | S. cerevisiae deletion strains, locus YKR091W, strain srl3, stronger effect = lower value 1.02 | S. cerevisiae deletion strains, locus YLL001W, strain dnm1, stronger effect = lower value 0.961 | S. cerevisiae deletion strains, locus YLL026W, stronger effect = lower value 0.987 | S. cerevisiae deletion strains, locus YLL041C, strain sdh2, stronger effect = lower value 1 | S. cerevisiae deletion strains, locus YLR027C, strain aat2, stronger effect = lower value 0.997 | S. cerevisiae deletion strains, locus YLR039C, strain RIC1, stronger effect = lower value 1.04 | S. cerevisiae deletion strains, locus YLR058C, strain SHM2, stronger effect = lower value 1.01 | S. cerevisiae deletion strains, locus YLR102C, strain apc9, stronger effect = lower value 1.01 | S. cerevisiae deletion strains, locus YLR113W, strain HOG1, stronger effect = lower value 0.989 | S. cerevisiae deletion strains, locus YLR221C, strain rsa3, stronger effect = lower value 0.991 | S. cerevisiae deletion strains, locus YLR258W, strain gsy2, stronger effect = lower value 1 | S. cerevisiae deletion strains, locus YLR262C, strain YPT6 (second series), stronger effect = lower value 1.01 | S. cerevisiae deletion strains, locus YLR262C, strain YPT6, stronger effect = lower value 1.04 | S. cerevisiae deletion strains, locus YLR268W, strain sec22, stronger effect = lower value 1.01 | S. cerevisiae deletion strains, locus YLR320W, strain mms22, stronger effect = lower value 1 | S. cerevisiae deletion strains, locus YLR330W, strain CHS5, stronger effect = lower value 1.01 | S. cerevisiae deletion strains, locus YLR342W, strain FKS1 (second series), stronger effect = lower value 0.992 | S. cerevisiae deletion strains, locus YLR342W, strain FKS1, stronger effect = lower value 0.996 | S. cerevisiae deletion strains, locus YLR357W, strain rsc2, stronger effect = lower value 1.01 | S. cerevisiae deletion strains, locus YLR370C, strain arc18, stronger effect = lower value 0.985 | S. cerevisiae deletion strains, locus YLR371W, strain rom2, stronger effect = lower value 1.02 | S. cerevisiae deletion strains, locus YLR384C, strain iki3, stronger effect = lower value 0.979 | S. cerevisiae deletion strains, locus YLR418C, strain cdc73, stronger effect = lower value 0.988 | S. cerevisiae deletion strains, locus YML016C, strain PPZ1, stronger effect = lower value 1.01 | S. cerevisiae deletion strains, locus YML032C, strain rad52, stronger effect = lower value 1.03 | S. cerevisiae deletion strains, locus YML120C, strain ndi1, stronger effect = lower value 0.996 | S. cerevisiae deletion strains, locus YML124C, strain tub3, stronger effect = lower value 1.02 | S. cerevisiae deletion strains, locus YMR058W, strain fet3, stronger effect = lower value 1 | S. cerevisiae deletion strains, locus YMR078C, strain ctf18, stronger effect = lower value 1.02 | S. cerevisiae deletion strains, locus YMR125W, strain sto1, stronger effect = lower value 1.01 | S. cerevisiae deletion strains, locus YMR129W, stronger effect = lower value 0.995 | S. cerevisiae deletion strains, locus YMR205C, strain PFK2, stronger effect = lower value 1 | S. cerevisiae deletion strains, locus YMR223W, strain ubp8, stronger effect = lower value 1.03 | S. cerevisiae deletion strains, locus YMR231W, strain pep5, stronger effect = lower value 0.987 | S. cerevisiae deletion strains, locus YMR263W, strain SAP30, stronger effect = lower value 1 | S. cerevisiae deletion strains, locus YMR307W, strain GAS1, stronger effect = lower value 1.06 | S. cerevisiae deletion strains, locus YNL067W, strain RPL9B, stronger effect = lower value 1 | S. cerevisiae deletion strains, locus YNL071W, strain lat1, stronger effect = lower value 1.01 | S. cerevisiae deletion strains, locus YNL128W, strain TEP1, stronger effect = lower value 1.01 | S. cerevisiae deletion strains, locus YNL153C, strain GIM3, stronger effect = lower value 0.988 | S. cerevisiae deletion strains, locus YNL183C, strain NPR1, stronger effect = lower value 0.935 | S. cerevisiae deletion strains, locus YNL209W, strain ssb2, stronger effect = lower value 0.996 | S. cerevisiae deletion strains, locus YNL233W, strain BNI4, stronger effect = lower value 1 | S. cerevisiae deletion strains, locus YNL248C, strain rpa49, stronger effect = lower value 1.01 | S. cerevisiae deletion strains, locus YNL250W, strain rad50, stronger effect = lower value 1.04 | S. cerevisiae deletion strains, locus YNL271C, strain bni1, stronger effect = lower value 1.01 | S. cerevisiae deletion strains, locus YNL298W, strain CLA4, stronger effect = lower value 1.01 | S. cerevisiae deletion strains, locus YNL307C, strain MCK1, stronger effect = lower value 1.04 | S. cerevisiae deletion strains, locus YNL322C, strain KRE1 (second series), stronger effect = lower value 0.994 | S. cerevisiae deletion strains, locus YNL322C, strain KRE1, stronger effect = lower value 1.01 | S. cerevisiae deletion strains, locus YNR049C, strain mso1, stronger effect = lower value 0.987 | S. cerevisiae deletion strains, locus YNR052C, strain pop2, stronger effect = lower value 1.02 | S. cerevisiae deletion strains, locus YOL006C, strain TOP1, stronger effect = lower value 1.02 | S. cerevisiae deletion strains, locus YOL012C, strain htz1 0.862 | S. cerevisiae deletion strains, locus YOL147C, strain pex11, stronger effect = lower value 1.02 | S. cerevisiae deletion strains, locus YOR001W, strain rrp6, stronger effect = lower value 0.988 | S. cerevisiae deletion strains, locus YOR061W, strain CKA2, stronger effect = lower value 1.01 | S. cerevisiae deletion strains, locus YOR069W, strain VPS5, stronger effect = lower value 0.996 | S. cerevisiae deletion strains, locus YOR070C, strain gyp1, stronger effect = lower value 0.984 | S. cerevisiae deletion strains, locus YOR080W, strain dia2, stronger effect = lower value 0.992 | S. cerevisiae deletion strains, locus YOR083W, strain WHI5, stronger effect = lower value 1.02 | S. cerevisiae deletion strains, locus YOR106W, strain vam3, stronger effect = lower value 0.984 | S. cerevisiae deletion strains, locus YOR136W, strain idh2, stronger effect = lower value 1.02 | S. cerevisiae deletion strains, locus YOR144C, strain elg1, stronger effect = lower value 1.01 | S. cerevisiae deletion strains, locus YOR184W, strain ser1, stronger effect = lower value 1.04 | S. cerevisiae deletion strains, locus YOR231W, strain MKK1, stronger effect = lower value 0.961 | S. cerevisiae deletion strains, locus YOR265W, strain rbl2, stronger effect = lower value 0.991 | S. cerevisiae deletion strains, locus YOR270C, strain vph1, stronger effect = lower value 0.993 | S. cerevisiae deletion strains, locus YOR290C, strain snf2, stronger effect = lower value 1 | S. cerevisiae deletion strains, locus YOR316C, strain cot1, stronger effect = lower value 1.02 | S. cerevisiae deletion strains, locus YPL051W, strain arl3, stronger effect = lower value 0.976 | S. cerevisiae deletion strains, locus YPL055C, strain LGE1, stronger effect = lower value 1 | S. cerevisiae deletion strains, locus YPL078C, strain atp4, stronger effect = lower value 0.972 | S. cerevisiae deletion strains, locus YPL106C, strain sse1, stronger effect = lower value 0.996 | S. cerevisiae deletion strains, locus YPL240C, strain hsp82, stronger effect = lower value 0.986 | S. cerevisiae deletion strains, locus YPL241C, strain CIN2, stronger effect = lower value 1 | S. cerevisiae deletion strains, locus YPL256C, strain CLN2, stronger effect = lower value 0.965 | S. cerevisiae deletion strains, locus YPR119W, strain clb2, stronger effect = lower value 1.01 | S. cerevisiae deletion strains, locus YPR141C, strain kar3, stronger effect = lower value 1.03 | S. cerevisiae deletion strains, locus YPR163C, strain tif3, stronger effect = lower value 1.02 | S. cerevisiae deletion strains, locus YPR167C, strain met16, stronger effect = lower value 1.02 | S. cerevisiae deletion strains, strain wtn01, stronger effect = lower value 0.986 | S. cerevisiae strains, strain wild type, stronger effect = lower value 1.01
